IL2 activator: activates IL-2 in a cell-based reporter assay. AID 652025. activation, % (series mostly up to about 46 µM). hit rate 0.065% among 360,000. IL-2 activation reporter assay, cell-based qHTS; stimulated with anti-CD3/CD4/CD28 beads; in transgenic mouse T cells; in the data active = activation above about 50%; inconclusive = mostly about 30% to 49%; also: 0% is about no effect
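Readout: EGFP and DsRed signals by fluorescent plate cytometry. Unstimulated transgenic mouse T cells received compound 60 min before antibody-bead stimulation, then incubated 18 h at 37 degrees C.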
A549 tox: kills or reduces viability of A549 cells in Nrf2 counter-screen; AID 504648; A549 ARE-Fluc cells, CellTiter-Fluor viability, 18-24 h; Potency, µM (top dose mostly 46 µM), for the others: at the highest dose activity change, negative = cytotoxicity, hits mostly inhibitors; hit rate 0.16% among 390,000; also: potency is read from the fitted curve at half-maximal effect; % is scaled to controls: 0 for no effect and ±100 for the full control effect
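A549 ARE_Fluc cells in 5% FBS OPTI-MEM were exposed to compounds in concentration-response for 18-24 h at 37 deg C. Viability was read by CellTiter-Fluor fluorescence (Ex 405/Em 525) after 30 min, before the luciferase read.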
BRCA1 expr up: increases BRCA1 expression. MCF7-BRCA1-FFLuc reporter, luminescence, 48 h; response scale: scaled: vehicle 0%, 10 µM genistein 100%. Potency, µM (top dose mostly 46.1 µM), without a hit: top-dose activation, actives largely listed as activators. hit rate 1.1% among 380,000. AID 624202; also: potency is read from the fitted curve at half-maximal effect; nearly all actives have a fitted effect of over 80% in size
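MCF7-BRCA1-FFLuc cells, 2000/well in phenol-red-free MEM, attached 2 h then treated 48 h at 37 C. Luciferase luminescence read 15 min after reagent; normalized to genistein maximum activation (10microM) and DMSO, concentration-response fitted.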
p53 reactivation: restores transcriptional activity of mutant p53; H1299 p53-A138V BP100-luciferase reporter, luminescence, 24 h; Potency, µM (series often up to 92.2 µM), for the others: top-dose activity change, positive = activation, hits mostly activators; hit rate 0.063% among 320,000; also: potency is read from the fitted curve at half-maximal effect; % of control where 0% means no effect; nearly all actives have a fitted effect of over 45% in size
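H1299 (p53-null), stable ts p53-A138V + BP100-Luc; 1000 cells/well, Opti-MEM/10% FBS; cpd 4 pt, 1:5; 24 h, 37 deg C, 5% CO2; detection reagent 10 min RT; luminescence.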
Nrf2 ARE act: activates Nrf2 signaling; AREc32 ARE-luciferase reporter (MCF7-derived line), luminescence, 24 h; Potency, µM (series often up to 46.1 µM), without a hit: at the highest dose activation, actives largely listed as activators; hit rate 0.31% among 410,000; also: potency is read from the fitted curve at half-maximal effect; % of control where 0% means no effect; nearly all actives have a fitted effect of over 65% in size
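Each well held 1000 AREc32 cells, which were incubated with compound for 24 hr at 37 deg C after overnight attachment, and ARE reporter activity was quantified by firefly luciferase luminescence.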
Nrf2 block: inhibitors of Nrf2 signaling; A549 ARE-Fluc reporter, luciferase luminescence, 18-24 h; Potency, µM (series often up to 46 µM), inactives show at the highest dose activity change, negative = inhibition, most hits filed as inhibitors; hit rate 2.1% among 360,000; also: potency is read from the fitted curve at half-maximal effect; % is scaled to controls: 0 for no effect and ±100 for the full control effect; nearly all actives have a fitted effect of over 60% in size
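Nrf2 function is reported as luminescence of an ARE-controlled luciferase in A549 cells. Compounds were tested at several concentrations, and a CellTiter-Fluor read on the same wells flagged cytotoxicity.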
* = called active by the depositor; ? = inconclusive; nt = no result given. Compounds with a hit are over-represented: about 3.2% of the library has one in this group of screens. Unless noted, calls follow the shape of the dose curve; as a rule, active = well fitted curve in the direction sought with a large enough effect; inconclusive = small, poorly fitted or top-dose-only effect, or another doubt; inactive = no such curve, though single readings can be large; an effect the other way counts as inactive or inconclusive.

SMILES	IL2 activator	A549 tox	BRCA1 expr up	p53 reactivation	Nrf2 ARE act	Nrf2 block
CCN(c1ccccc1)S(=O)(=O)c1ccc(NC(=O)c2nc(SC)ncc2Cl)cc1	nt	-2.8%	nt	nt	4.0%	?
Cc1ccc(-c2nc3c(C)cccn3c2Nc2ccccc2C)s1	nt	3.0%	nt	nt	15.8%	?
COC(=O)c1ccccc1NC(=O)c1ncoc1-c1ccco1	nt	5.2%	-1.7%	nt	1.12µM*	nt
O=c1c2ccccc2oc2ncccc12	0.5	1.6%	12.6µM*	11.5%	1.9%	?
CCCCn1c(SCc2nc(N)nc(Nc3ccccc3C)n2)nc2ccccc2c1=O	0.3	-29.8%	-51.2%	-5.2%	1.6%	20.6µM*
O=C1/C(=C/C=C/c2ccco2)SC(=S)N1c1ccc(O)cc1	4.0	-8.2%	53.1%	17.3%	10µM*	6.2%
COc1ccc(CCNC(=O)c2cc(S(=O)(=O)N3CCCC(C)C3)cn2C)cc1OC (stereo unspecified)	nt	-11.9%	-17.6%	nt	1.0%	nt
Cc1c(NC(=O)c2nc3ccccc3nc2N2CCCCC2)cccc1[N+](=O)[O-]	nt	-4.9%	4.3%	nt	3.2%	1.3%
CCOC(=O)c1cnc2ccccc2c1NCCc1ccc(OC)c(OC)c1	-2.7	-14.4%	-2.3%	2.6%	4.2%	?
Cc1ccc(S(=O)(=O)N2[C@@H](c3ccc(C(C)(C)C)cc3)C(C(=O)O)=CC[C@H]2c2ccc3c(c2)OCO3)cc1	-0.3	-21.2%	-21.8%	9.6%	0.9%	23.1µM*
COc1cccc(NC(=O)C2CCC(CNS(=O)(=O)c3ccc4c(c3)CC(C)N4C(C)=O)CC2)c1 (stereo unspecified)	-5.5	0.0%	-54.0%	-11.3%	6.3%	20.6µM*
O=C(CN1C(=O)S/C(=C\c2cccc(Cl)c2)C1=O)NC1C=CS(=O)(=O)C1 (stereo unspecified)	-2.1	1.1%	6.9%	1.7%	4.8%	0.5%
O=C(c1ccco1)N1CCn2c1nc1ccccc12	0.8	0.9%	7.08µM*	28.2%	14.7%	?
COc1cc(/C=N/Nc2ccc(F)cc2F)cc(OC)c1OC	-0.7	0.4%	0.7%	5.1%	0.2%	-22.3%
COc1cc(NC(=O)C(OC(=O)CNC(=O)c2ccccc2)c2ccccc2)cc(C(F)(F)F)c1 (stereo unspecified)	nt	-1.5%	nt	nt	nt	-7.5%
COc1cc(C)ccc1OCc1cc(C(=O)NCc2ccncc2)no1	-1.4	7.5%	7.94µM*	?	5.7%	?
Cn1cc(S(=O)(=O)c2ccc(Cl)cc2)c(=O)c2cc(F)c(N3CCCCCC3)cc21	nt	-22.8%	nt	nt	0.5%	16.4µM*
S=C(NCCCNc1ccc(Br)cn1)NCCCc1cnc[nH]1	nt	-0.5%	nt	nt	nt	-9.9%
O=C(COC(=O)c1ccccc1)NC12CC3CC(CC(C3)C1)C2	-2.8	-6.7%	-4.0%	3.4%	0.4%	-2.2%
C/C=C(\CS(=O)(=O)c1ccccc1)S(=O)(=O)c1ccccc1	-4.8	-18.0%	2.6%	?	12.6µM*	5.8%
Cc1ccc(NC(=O)CCn2nnc3ccccc32)cc1	0.0	-4.2%	11.2µM*	3.4%	1.4%	?
Cc1csc(SCC(=O)Nc2nccs2)n1	5.3	-3.9%	-5.2%	1.2%	9.1%	1.5%
Clc1ccccc1OCc1nc(-c2ccncc2)no1	0.3	11.0%	5.01µM*	?	-0.5%	?
C(/C=C/c1ccco1)=N/N1CCN(c2ccccc2)CC1	-1.9	-2.2%	10µM*	?	15.7%	nt
COc1ccccc1C(=O)Nc1ccc2c(c1)nc(CCNC(C)=O)n2C	-2.7	10.0%	10µM*	?	0.5%	nt
SMILES	IL2 activator	A549 tox	BRCA1 expr up	p53 reactivation	Nrf2 ARE act	Nrf2 block
CCc1cc(=O)oc2c(C)c(OCC(=O)N3CCCc4ccccc43)ccc12	0.1	1.2%	-41.9%	-12.6%	2.4%	11.6µM*
CSCCC(=O)Nc1ccc(C(C)=O)cc1	-0.6	0.9%	12.6µM*	?	2.7%	?
O=C(NCc1ccc(F)cc1)n1c(-c2ccccc2)c(P(=S)(c2ccccc2)c2ccccc2)c2ccccc21	nt	-15.7%	nt	nt	nt	?
Cn1cccc1C(=O)N/N=C/c1c(Cl)cccc1Cl	4.0	-1.5%	6.31µM*	?	26.8%	?
COc1ccccc1CNC(=O)CCC1N=C2c3ccccc3N=C(SCC(=O)Nc3ccc(N(C)C)cc3)N2C1=O (stereo unspecified)	nt	5.3%	nt	nt	5.5%	nt
O=C(NCCc1c[nH]c2ccccc12)c1ccc(Cl)cc1	0.0	0.5%	3.55µM*	-18.0%	5.6%	?
Cc1nc2cccnc2n1-c1cccc(C(=O)N2CCN(c3ccc(Cl)cc3)CC2)c1	nt	-19.9%	nt	nt	-0.9%	18.4µM*
CSc1cccc(NS(=O)(=O)c2cn(C)c(C)n2)c1	nt	10.3%	-0.2%	nt	-0.4%	nt
O=C(Nc1ccccc1C(F)(F)F)c1ccc2oc(=O)c(S(=O)(=O)c3ccc(F)cc3)cc2c1	nt	1.5%	nt	nt	26.2%	-5.6%
Cc1ccc2cc(CN(Cc3ccc4c(c3)OCO4)Cc3nnnn3Cc3ccco3)c(=O)[nH]c2c1	-0.7	-18.7%	-29.9%	-12.6%	4.0%	?
CC(C)CCNCC(O)CON=C1c2ccccc2-c2ccccc21 (stereo unspecified)	-0.6	7.1%	-86.6%	-12.3%	-0.6%	11.6%
COc1ccccc1N1CCN(C(=O)Cn2ncc3c(=O)oc4ccc(C)cc4c32)CC1	nt	8.5%	nt	nt	-1.6%	12.0%
COc1ccc(-c2nc3c(=O)n(C)c(=O)nc-3n(C)n2)cc1	nt	1.64µM*	-78.3%	nt	nt	1.46µM*
Cc1ccc2scc(N3CCc4ccccc4C3)c(=O)c2c1	nt	-9.6%	nt	nt	8.8%	nt
O=C(Nc1ccc(S(=O)(=O)N(Cc2ccccc2)c2ccccc2)cc1)c1ccccc1F	nt	0.3%	nt	nt	-1.0%	5.7%
COc1ccc(-c2nc(SCC(=O)NC3CCCC3)c(-c3ccc(F)cc3)[nH]2)cc1OC	nt	-0.9%	nt	nt	1.1%	-8.8%
CN(Cc1ccc(F)cc1)C(=O)CNC(=O)c1cccs1	0.3	0.5%	20.9%	1.0%	-0.2%	4.9%
CCOc1cc(C(=O)Nc2ccc(-c3cn4cccnc4n3)cc2)cc(OCC)c1OCC	nt	-9.2%	nt	nt	-0.7%	?
NC(=O)c1c(NC(=O)c2ccccc2)sc2c1CCN(Cc1ccccc1)C2	316.8*	14.1%	16.9%	nt	6.1%	12.4%

From PubChem
